The source of these data is PubChem BioAssay.

A short description of experiment [1]: sensitizers of A549 cells to miR-34 induction, primary screen, imaging, A549 dox-inducible miR-34, nuclei and caspase counts (AID 1347080). The conditions noted are these: A549 miR-34 inducible, Hoechst nuclei count, 48 h.
Experiment [2] is described as follows: survival rescue of mitochondrial mutant cells in low glucose, primary screen, MELAS cybrids, Rieske KO mouse fibroblasts, CellTiter-Glo (AID 1508586;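 active means mean z-score across replicates of 1.96 or higher in either the MELAS or the Rieske mutant cell line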;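 further: z relative to plate mean and SD of compound and empty wells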). On the technique in general: Cellular ATP, detected with luciferase, serves as a proxy for viable cell number.
The target of experiment [3] is NAD(+) hydrolase SARM1 (Homo sapiens) (UniProt Q6SZW1). As to the kind of experiment: SARM1 TIR NADase inhibitors, cell lysate, NAD-Glo luminescence (AID 1508614;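 active means compound whose remaining NAD level is above about 45 nM, limit read from the data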). The conditions noted are these: SAM-TIR HEK293T lysate NADase, at 1 µM, stronger effect = higher value.
The target of experiment [4] is Mitogen-activated protein kinase 7 (Homo sapiens) (UniProt Q13164). The experiment can be described thus: ERK5 transactivation activators in reporter cells, primary screen, cell-based, HTS (AID 1508626;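 active means luciferase signal above three times the same-plate solvent-only control wells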;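 further: luciferase driven by Gal4-ERK5 fusion binding five Gal4 sites before minimal TATA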). The conditions noted are these: HeLa Gal4-ERK5 transactivation, 18 h, at 5 µM, stronger effect = higher value.
Experiment [5] is described as follows: viability rescue of complex I mutant cybrids, primary screen, cell-based, galactose medium, ATP luminescence (AID 1645843;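 active means z-score of at least 1.8 in each of two replicates, scored against plate mean and spread of sample wells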;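 further: positive z means more ATP and so rescue of galactose-driven cybrid death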). The conditions noted are these: complex I mutant cybrid cells, 72 h, stronger effect = higher value.
[6] abbreviates: stronger effect = lower value, cell number ratio, induced over uninduced.
The mark [7] stands for this setting: measured here: relative caspase fold change +Dox/-Dox.
Setting [8] is: measured here: total cells with miR-34 induction, stronger effect = lower value.
The mark [9] stands for this setting: measured here: total cells without miR-34 induction.
Where [10] appears, read: MELAS cybrid survival, CellTiter-Glo 48 h, stronger effect = higher value.
The mark [11] stands for this setting: Rieske KO mouse fibroblast survival, CellTiter-Glo 72 h.

Structures are written as SMILES. Several values for one entry are separate records, joined by “and”; a condition that tells them apart may be missing. Equal entries are not always repeated. More than one record can exist for a structure, and the calls need not agree. Activity calls are given as the source filed them.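 How the source made its calls, unless noted: active means compounds whose cell count with miR-34 switched on is under 0.7 times the count with it off; inactive means the rest.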

NAD(+) hydrolase SARM1 (Homo sapiens), sequence (Q6SZW1 whole entry, looked up, the tested form may be a part): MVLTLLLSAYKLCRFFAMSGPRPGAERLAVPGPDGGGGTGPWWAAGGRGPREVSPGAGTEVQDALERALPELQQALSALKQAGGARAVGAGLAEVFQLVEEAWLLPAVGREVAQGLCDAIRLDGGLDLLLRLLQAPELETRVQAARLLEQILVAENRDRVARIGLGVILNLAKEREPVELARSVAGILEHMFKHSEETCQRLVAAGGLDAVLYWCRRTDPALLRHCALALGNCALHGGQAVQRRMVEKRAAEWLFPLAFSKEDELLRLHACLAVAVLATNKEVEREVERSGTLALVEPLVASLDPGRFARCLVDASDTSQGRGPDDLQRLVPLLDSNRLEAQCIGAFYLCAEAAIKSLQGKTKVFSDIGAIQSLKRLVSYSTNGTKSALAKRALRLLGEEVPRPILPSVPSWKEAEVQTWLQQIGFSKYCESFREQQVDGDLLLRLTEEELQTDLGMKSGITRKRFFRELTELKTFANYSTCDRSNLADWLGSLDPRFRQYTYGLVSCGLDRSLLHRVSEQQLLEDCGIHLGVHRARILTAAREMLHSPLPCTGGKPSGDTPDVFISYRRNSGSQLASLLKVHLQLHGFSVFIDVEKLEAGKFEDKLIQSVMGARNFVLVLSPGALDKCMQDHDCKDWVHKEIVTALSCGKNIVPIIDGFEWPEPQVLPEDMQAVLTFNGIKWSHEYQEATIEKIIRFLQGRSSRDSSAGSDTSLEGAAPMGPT
Mitogen-activated protein kinase 7 (Homo sapiens), sequence (Q13164 whole entry, looked up, the tested form may be a part): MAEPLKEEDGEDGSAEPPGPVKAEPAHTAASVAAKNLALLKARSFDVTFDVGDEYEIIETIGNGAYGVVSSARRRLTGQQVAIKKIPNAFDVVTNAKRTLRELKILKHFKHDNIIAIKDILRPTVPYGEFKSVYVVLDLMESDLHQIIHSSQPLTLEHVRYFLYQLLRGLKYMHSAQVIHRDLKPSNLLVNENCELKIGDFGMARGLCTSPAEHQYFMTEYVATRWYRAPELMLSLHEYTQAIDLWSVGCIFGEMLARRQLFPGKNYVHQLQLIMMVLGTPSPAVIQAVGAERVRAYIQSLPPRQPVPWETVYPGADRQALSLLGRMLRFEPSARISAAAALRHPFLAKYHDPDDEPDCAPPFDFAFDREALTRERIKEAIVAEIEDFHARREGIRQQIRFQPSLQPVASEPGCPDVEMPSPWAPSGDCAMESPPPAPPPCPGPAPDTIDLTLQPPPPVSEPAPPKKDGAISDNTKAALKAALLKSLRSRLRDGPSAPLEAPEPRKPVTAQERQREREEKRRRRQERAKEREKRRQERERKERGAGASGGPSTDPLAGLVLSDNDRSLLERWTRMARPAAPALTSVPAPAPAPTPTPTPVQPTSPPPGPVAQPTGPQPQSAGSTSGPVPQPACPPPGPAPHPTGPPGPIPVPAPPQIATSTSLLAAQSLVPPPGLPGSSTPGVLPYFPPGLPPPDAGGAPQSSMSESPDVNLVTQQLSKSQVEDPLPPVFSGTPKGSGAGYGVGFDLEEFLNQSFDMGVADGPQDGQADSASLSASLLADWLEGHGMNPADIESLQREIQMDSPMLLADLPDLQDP

With `NCCCC[C@H](N[C@@H](CCc1ccccc1)C(=O)O)C(=O)N1CCC[C@H]1C(=O)O`, the fold change in experiment [1] (setting [6]) is 0.921 (inactive) and 0.874 (inactive) and 0.913 (inactive); in experiment [1] (setting [7]) it was 0.957 and 2.44 and 1.18. For the same molecule, the cell count in experiment [1] (setting [8]) is 8900 and 11300 and 9570; in experiment [1] (setting [9]), 9670 and 13000 and 10500. The z-score was 0.256 (inactive) and -0.39 (inactive) in experiment [2] (setting [10]); -0.142 and -0.658 in experiment [2] (setting [11]); 0.245 (inactive) in experiment [5]. Further, the remaining NAD in experiment [3] is 10 nM (inactive). Further, the luciferase signal in experiment [4] was 92 AU (inactive).

Regarding `COc1cc(C(=O)NCc2ccc(OCCN(C)C)cc2)cc(OC)c1OC`, the fold change in experiment [1] (setting [6]) is 0.938 (inactive) and 0.925 (inactive) and 0.912 (inactive); in experiment [1] (setting [7]), 0.8 and 0.443 and 2.44. For the same molecule, the cell count in experiment [1] (setting [8]) is 8110 and 8000 and 11800; in experiment [1] (setting [9]), 8650 and 12900. Also, the z-score in experiment [2] (setting [10]) was 3.55 (active) and 0.307 (inactive); in experiment [2] (setting [11]), -0.723 and -0.201; in experiment [5], 0.17 (inactive). The remaining NAD in experiment [3] is 10 nM (inactive). Moreover, in experiment [4], the luciferase signal is 48 AU (inactive).

On to `C[C@@](Cc1ccc(O)c(O)c1)(NN)C(=O)O`, for which the fold change in experiment [1] (setting [6]) was 0.855 (inactive) and 0.878 (inactive) and 0.94 (inactive); in experiment [1] (setting [7]) it was 1.15 and 0.758 and 1.14. Moreover, the cell count in experiment [1] (setting [8]) is 8030 and 8200 and 9200; in experiment [1] (setting [9]), 9400 and 9340 and 9790. Also, the z-score was -0.318 (inactive) and -0.0378 (inactive) and 0.282 (inactive) in experiment [2] (setting [10]); 0.573 and -0.159 and -0.894 in experiment [2] (setting [11]); 1.23 (inactive) and -0.53 (inactive) in experiment [5]. The remaining NAD in experiment [3] is 10 nM (inactive). Besides, the luciferase signal in experiment [4] was 56 AU (inactive).

`Oc1c(Br)cc(Br)c2cccnc12`: the fold change in experiment [1] (setting [6]) was 0.97 (inactive); in experiment [1] (setting [7]), 0.803. Besides, the cell count amounted to 7880 in experiment [1] (setting [8]) and 8120 in experiment [1] (setting [9]). For the same molecule, the z-score in experiment [2] (setting [10]) is -0.25 (inactive); in experiment [2] (setting [11]) it was -0.139. In addition, in experiment [3], the remaining NAD is 10 nM (inactive). Besides, the luciferase signal in experiment [4] was 88 AU (inactive).

Turning to `Cc1c(NC(=O)c2cccnc2)c(=O)n(-c2ccccc2)n1C`, the fold change was 0.892 (inactive) in experiment [1] (setting [6]) and 1.07 in experiment [1] (setting [7]). Moreover, the cell count turned out to be 8460 in experiment [1] (setting [8]) and 9480 in experiment [1] (setting [9]). Moreover, the z-score in experiment [2] (setting [10]) was 0.707 (inactive); in experiment [2] (setting [11]), 0.58. Besides, the remaining NAD in experiment [3] is 10 nM (inactive). Besides, the luciferase signal in experiment [4] is 56 AU (inactive).

As for `CC(Cc1cccc(C(F)(F)F)c1)NCCOC(=O)c1ccccc1` (stereo not drawn), the fold change in experiment [1] (setting [6]) was 0.816 (inactive); in experiment [1] (setting [7]) it was 1.56. In addition, the values for the cell count in experiment [1] (setting [8]) and in experiment [1] (setting [9]) were 8560 and 10500, respectively. Further, the results for the z-score in experiment [2] (setting [10]) and in experiment [2] (setting [11]) were 0.63 (inactive) and 0.0603, respectively. Moreover, the remaining NAD in experiment [3] is 10 nM (inactive). In addition, in experiment [4], the luciferase signal was 84 AU (inactive).

As for `Cc1c(NC(C)C)c(=O)n(-c2ccccc2)n1C`, the fold change in experiment [1] (setting [6]) is 0.876 (inactive); in experiment [1] (setting [7]), 1.14. The cell count turned out to be 8020 in experiment [1] (setting [8]) and 9170 in experiment [1] (setting [9]). Further, the z-score in experiment [2] (setting [10]) was -0.485 (inactive); in experiment [2] (setting [11]), -0.708. In addition, in experiment [3], the remaining NAD was 10 nM (inactive). Besides, the luciferase signal in experiment [4] was 56 AU (inactive).

Consider `Cc1[nH]c(C)c(Cl)c(=O)c1Cl`, for which the fold change was 0.869 (inactive) and 0.865 (inactive) in experiment [1] (setting [6]); 4.77 and 1.49 in experiment [1] (setting [7]). The cell count in experiment [1] (setting [8]) is 11500 and 9370; in experiment [1] (setting [9]) it was 13300 and 10800. Further, the z-score in experiment [2] (setting [10]) is -1.24 (inactive); in experiment [2] (setting [11]), -1.35; in experiment [5], 0.41 (inactive). The remaining NAD in experiment [3] was 10 nM (inactive). In addition, the luciferase signal in experiment [4] is 48 AU (inactive).

With `CCCCC(CC)CN1CN(CC(CC)CCCC)CC(C)(N)C1` (stereo not drawn), the fold change in experiment [1] (setting [6]) is 0.838 (inactive); in experiment [1] (setting [7]) it was 1.46. Moreover, the cell count in experiment [1] (setting [8]) was found to be 8130; in experiment [1] (setting [9]), 9710. For the same molecule, the results for the z-score in experiment [2] (setting [10]) and in experiment [2] (setting [11]) were -1.45 (inactive) and -0.231, respectively. Besides, in experiment [3], the remaining NAD is 10 nM (inactive). In addition, the luciferase signal in experiment [4] is 88 AU (inactive).

On to `CC1(C)S[C@@H]2[C@H](NC(=O)[C@H](N)c3ccccc3)C(=O)N2[C@H]1C(=O)O`, for which the fold change is 0.937 (inactive) and 0.929 (inactive) and 0.871 (inactive) in experiment [1] (setting [6]); 0.845 and 0.857 and 1.14 in experiment [1] (setting [7]). The cell count was 8790 and 10800 and 9210 in experiment [1] (setting [8]); 9380 and 11700 and 10600 in experiment [1] (setting [9]). Besides, the z-score in experiment [2] (setting [10]) was 0.56 (inactive) and 0.538 (inactive); in experiment [2] (setting [11]), -0.285 and -0.0992; in experiment [5], 0.415 (inactive). Moreover, the remaining NAD in experiment [3] is 10 nM (inactive). For the same molecule, the luciferase signal in experiment [4] was 44 AU (inactive).

With `CCOc1ccc(NC(C)=O)cc1`, the fold change in experiment [1] (setting [6]) was 0.886 (inactive) and 0.916 (inactive); in experiment [1] (setting [7]), 1.49 and 0.787 and 3.07. Moreover, the cell count in experiment [1] (setting [8]) was 9560 and 7800 and 11500; in experiment [1] (setting [9]), 10800 and 8520 and 12600. Further, the z-score in experiment [2] (setting [10]) is -0.475 (inactive) and -0.0201 (inactive); in experiment [2] (setting [11]) it was -0.108 and 0.061. Moreover, in experiment [3], the remaining NAD is 10 nM (inactive). Moreover, the luciferase signal in experiment [4] is 68 AU (inactive).

Regarding `CCN(CC)CCNc1ccc(CO)c2sc3ccccc3c(=O)c12`, the fold change in experiment [1] (setting [6]) is 0.933 (inactive) and 0.872 (inactive); in experiment [1] (setting [7]), 1.29 and 1.89. The cell count in experiment [1] (setting [8]) was 3110 and 3390; in experiment [1] (setting [9]) it was 3340 and 3880. Also, the figures for the z-score in experiment [2] (setting [10]) and in experiment [2] (setting [11]) were 4.63 (active) and 0.873, respectively. The remaining NAD in experiment [3] was 10 nM (inactive). Further, the luciferase signal in experiment [4] is 36 AU (inactive).

As to `O=C1c2cccc(O)c2C(=O)c2c(O)cccc21`, the fold change in experiment [1] (setting [6]) was 0.868 (inactive); in experiment [1] (setting [7]), 4.67. In addition, the cell count in experiment [1] (setting [8]) came out at 9530; in experiment [1] (setting [9]), 11000. The z-score is 0.3 (inactive) in experiment [2] (setting [10]) and 0.397 in experiment [2] (setting [11]). Moreover, the remaining NAD in experiment [3] was 10 nM (inactive). For the same molecule, the luciferase signal in experiment [4] was 176 AU (inactive).

As to `C=C1c2cccc(O)c2C(O)=C2C(=O)[C@]3(O)C(O)=C(C(N)=O)C(=O)[C@@H](N(C)C)[C@@H]3[C@@H](O)[C@H]12`, the fold change in experiment [1] (setting [6]) is 0.869 (inactive) and 0.999 (inactive); in experiment [1] (setting [7]) it was 1.25 and 1.82. In addition, the cell count is 7110 and 11900 in experiment [1] (setting [8]); 8180 and 11900 in experiment [1] (setting [9]). Further, the figures for the z-score in experiment [2] (setting [10]) and in experiment [2] (setting [11]) were 0.00753 (inactive) and -2.31, respectively. Also, the remaining NAD in experiment [3] is 10 nM (inactive). Moreover, the luciferase signal in experiment [4] was 40 AU (inactive).

For `CCn1cc(C(=O)O)c(=O)c2cnc(N3CCNCC3)nc21`, the fold change in experiment [1] (setting [6]) is 0.922 (inactive); in experiment [1] (setting [7]) it was 1.25. The figures for the cell count in experiment [1] (setting [8]) and in experiment [1] (setting [9]) were 9710 and 10500, respectively. In addition, the z-score was 0.675 (inactive) in experiment [2] (setting [10]) and 0.0409 in experiment [2] (setting [11]). For the same molecule, in experiment [3], the remaining NAD was 10 nM (inactive). The luciferase signal in experiment [4] was 56 AU (inactive).

Consider `O=C(O)c1cc(=O)c2ccccc2o1`, for which the fold change in experiment [1] (setting [6]) is 0.884 (inactive); in experiment [1] (setting [7]), 1.39. The figures for the cell count in experiment [1] (setting [8]) and in experiment [1] (setting [9]) were 8030 and 9090, respectively. Moreover, the z-score in experiment [2] (setting [10]) is -0.239 (inactive); in experiment [2] (setting [11]), -0.17. Further, the remaining NAD in experiment [3] is 10 nM (inactive). The luciferase signal in experiment [4] was 52 AU (inactive).
